A selection: hits, their analogues and other compounds. The true share with any hit is near 19%.
SARS PLpro yeast: blocks SARS-CoV papain-like protease in a yeast assay; Potency, µM (series often up to 32.9 µM), usual class: activators; S. cerevisiae expressing SARS-CoV PLpro, growth rescue; actives 0.19% (n = 330,000); calls by dose curve; further: nearly all actives have a fitted effect of over 55% in size
Pf growth 96h: P. falciparum growth inhibition at 96 hour, primary screen for plastid delayed-death inhibitors; actives 6.9% (n = 320,000); Potency, µM (titrated, usually from 28.7 µM), hits mostly inhibitors; P. falciparum luciferase reporter growth, 96 h
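96 h incubation, 37 C, 5% CO2, of luciferase-reporter P. falciparum-infected RBCs (2% hematocrit, 0.05% parasitemia final) with test compounds; endpoint luminescence.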
AMA1-RON2 inh: AMA1-RON2 (P. falciparum) interaction inhibition; AlphaScreen AMA1-biotinylated RON2 peptide binding; Potency, µM (titrated, usually from 58.2 µM), usual class: inhibitors; actives 0.2% (n = 360,000); further: nearly all actives have a fitted effect of over 45% in size
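AMA1 (3D7) with his tag at 25 nM final met compounds first, then biotinylated RON2 peptide at 25 nM; detection used donor plus acceptor beads, 10 µg/mL apiece, read by AlphaScreen after 30 min at room temperature.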
Pf growth 48h: P. falciparum growth inhibition at 48 hours (one generation); P. falciparum luciferase growth in erythrocytes, 48 h; Potency, µM (top dose mostly 28.7 µM), most hits filed as inhibitors; actives 5.9% (n = 310,000); AID 504832
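Growth was read as firefly luciferase luminescence after a 48 h, 37 C, 5% CO2 exposure of compounds to reporter-bearing P. falciparum cultures (0.1% parasitemia, 2% hematocrit final) in Albumax-supplemented RPMI 1640.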
Shiga toxin inh: inhibitors of Shiga toxin in Vero cells. Vero cells, Shiga toxin protein synthesis inhibition reporter. inhibition, % at 38.7 µM. actives 9.2% (n = 290,000); in the data active means inhibition mostly above about 28%, no sharp cut-off; inactive means mostly below about 43%
CHX counter: counter-screen hit for Shiga toxin inhibitors, cycloheximide; cell reporter, cycloheximide protein synthesis inhibition counterscreen; max response, %; actives 12% (n = 300,000); in the data active means max response mostly above about 13%, no sharp cut-off; inactive means mostly below about 14%; further: read at 38.3 µM for the half of the compounds with a filed dose
Large screens that a line does not name were inactive. Unless noted, the call rests on the fitted dose curve; in most records, active means well fitted curve in the direction sought with a large enough effect; inconclusive means small, poorly fitted or top-dose-only effect, or another doubt; inactive means no such curve, though single readings can be large; an effect the other way counts as inactive or inconclusive.

COc1cccc(/C=N/NC(=S)NC2CC3CCC2C3)c1OC (stereo not drawn)	Pf growth 96h 4.7µM, Pf growth 48h 6.6µM
CN=C1N[C@H](c2ccccc2)N(c2ccccc2)S1	CHX counter 27 (no result: SARS PLpro yeast, Pf growth 96h, AMA1-RON2 inh, Pf growth 48h)
Cc1ccc2cccc(OCCCOc3ccccc3F)c2n1	CHX counter 25.0 (no result: Shiga toxin inh)
O=c1c2sccc2n(Cc2cccc(F)c2)c(=O)n1-c1ccc(F)cc1	Pf growth 96h inconclusive
OCCCNc1c2ccccc2nc2ccccc12	Pf growth 48h 5.2µM
Cc1cc(C)n(C(=O)c2cc3sccc3[nH]2)n1	Shiga toxin inh 64, CHX counter 30
O=C(Cc1ccccc1)OCCN1CCCCC1	none
CC(C)N(C)Cc1nnnn1CC(=O)N(C)Cc1ccc(F)cc1	Pf growth 96h inconclusive
Cc1[nH]nc(SCC(=O)NCc2ccc(F)cc2)c1[N+](=O)[O-]	Pf growth 96h inconclusive
COc1ccc(OC)c(CN2CCN(CC(=O)Nc3ccccc3C(=O)NC3CC3)CC2)c1	Pf growth 96h inconclusive (no result: Shiga toxin inh, CHX counter)
O=C(Nc1ccc2c(c1)OCCO2)C1CC1c1ccccc1 (stereo not drawn)	Shiga toxin inh 94, CHX counter 65
O=Cc1ccccc1OCCCOc1cccc2cccnc12	Shiga toxin inh 56, CHX counter 24
COc1ccc2c(c1)[C@H]1[C@H](CO2)[C@H](c2ccccc2)[C@]2(C)C(=O)Nc3ccc(C)cc3C(=O)N12	none (no result: Pf growth 96h, Pf growth 48h, Shiga toxin inh, CHX counter)
Cc1nc2cc(NC(=O)N3CCCC3)ccc2n1C	none
Cc1ccc(-c2[nH]ncc2/C=C(\C#N)C(=O)NC2CCCCC2)cc1	Pf growth 96h inconclusive, Pf growth 48h inconclusive
CCOC(=O)c1cnc(SC)nc1Sc1cc(Cl)ccc1Cl	Pf growth 96h 10µM, Pf growth 48h inconclusive
CCOC(=O)C1CCCN(C(=O)c2cc(-c3ccc(C)cc3)on2)C1 (stereo not drawn)	Shiga toxin inh 113, CHX counter 58
COc1ccc(N2CC(C(=O)N[C@@H](CC(C)C)C(=O)NC3CCCC3)CC2=O)cc1 (stereo partly drawn)	Pf growth 96h inconclusive, Pf growth 48h inconclusive
COc1ccc(-c2nc(CN3CCCCC3c3nccn3C)c(C)o2)c(C)c1C (stereo not drawn)	Pf growth 96h inconclusive, Pf growth 48h inconclusive
COc1ccc(OC)c(-c2cc(C(=O)Nc3c(C)nn(Cc4ccccc4C)c3C)no2)c1	Pf growth 48h 5.22µM
O=C(Nc1nc2c(s1)CCCC2)c1cc(-c2ccc3c(c2)OCO3)nc2ccccc12	CHX counter 26 (no result: AMA1-RON2 inh)
O=C(Nc1ccc(S(=O)(=O)N2CCOCC2)cc1)c1ccc(S(=O)(=O)N2CCOCC2)cc1	Pf growth 96h 11.7µM
CCNC(=S)N1CCN(c2nc(-c3cccc(OC)c3)cs2)CC1	Pf growth 96h 10µM, Pf growth 48h inconclusive
O=C(Cc1ccc(S(=O)(=O)N2CCOCC2)s1)Nc1ccc(N2CCOCC2)cc1	none
CCCCN(Cc1ccccc1)C(=O)C1CCC(=O)N(CCc2ccccn2)C1 (stereo not drawn)	Pf growth 96h inconclusive
Cc1cc2c(s1)c1cnn(Cc3ccc(C(F)(F)F)cc3)c(=O)c1n2C	none (no result: SARS PLpro yeast, Pf growth 96h, AMA1-RON2 inh, Pf growth 48h)
Brc1ccc2c(c1)OCCOCCOCCOCCOCCOCCO2	none
O=C(c1cc(-c2ccccc2O)on1)N1CCCCCC1	Shiga toxin inh 104, CHX counter 34
Cc1nc(NC(=O)c2ccccc2O)sc1C	CHX counter 18 (no result: Pf growth 48h)

Screening data (PubChem BioAssay)
